# According to PubChem BioAssay (NCATS):
# Inconclusive results are not listed. Entries that show only a call come without a potency. The source made the active and inactive calls. Calls come from the whole dose curve; as a rule, active = well fitted inhibition curve with a large enough effect; inconclusive = small, poorly fitted or top-dose-only effect; inactive = flat fitted curve, though single readings scatter.
# Assays:
# Test in all cases: qHTS profiling for inhibitors of Plasmodium falciparum proliferation (AID 504749); note: nearly all actives have a fitted effect of over 60% in size
# Settings in all cases: P. falciparum in erythrocytes, SYBR Green DNA, 72 h; series mostly up to 28.7 µM
# [1] = system: CP286
# Method in brief: (§1)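 Each compound contacts P. falciparum-infected red blood cells for 72 h at 37 C; lysis buffer (Tris, EDTA, saponin, Triton X, SYBR Green I) is added and fluorescence measured next morning; values normalized to controls.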
# [2] = system: CP291
# Method in brief: as §1
# [3] = system: CP297
# Method in brief: as §1
# [4] = system: CP305
# Method in brief: as §1
# [5] = system: CP315
# Method in brief: as §1
# [6] = system: CP325
# Method in brief: as §1
# [7] = system: CP329
# Method in brief: as §1
# [8] = system: CP335
# Method in brief: as §1
# [9] = system: DFO2036
# Method in brief: as §1
# [10] = system: DIV14
# Method in brief: as §1
# Potency is the fitted concentration of half-maximal effect.
Structure (SMILES),Potency [1],Potency [2],Potency [3],Potency [4],Potency [5],Potency [6],Potency [7],Potency [8],Potency [9],Potency [10]
O=C1O[C@H]([C@@H](O)CO)C(O)=C1O,inactive,inactive,inactive,inactive,inactive,inactive,inactive,inactive,inactive,inactive
CC(=O)Oc1ccc(C2(c3ccc(OC(C)=O)cc3)C(=O)Nc3ccccc32)cc1,inactive,inactive,inactive,inactive,inactive,inactive,inactive,inactive,inactive,inactive
COC(=O)C1=C(C)NC(C)=C(C(=O)OC)C1c1ccccc1[N+](=O)[O-],inactive,inactive,inactive,inactive,inactive,inactive,inactive,inactive,inactive,inactive
Cc1ncc(COP(=O)(O)O)c(C=O)c1O,inactive,inactive,inactive,inactive,inactive,inactive,inactive,inactive,inactive,inactive
CCOC(=O)c1ccc(O)cc1,inactive,inactive,inactive,inactive,inactive,inactive,inactive,inactive,inactive,inactive
COc1cc(C(=O)N2CCOCC2)cc(OC)c1OC,inactive,inactive,inactive,inactive,inactive,inactive,inactive,inactive,inactive,inactive
CCN(CC)CCSC(=O)C(c1ccccc1)c1ccccc1,inactive,inactive,inactive,inactive,inactive,inactive,inactive,inactive,inactive,inactive
CC(C)(C)C(=O)NCCCC(=O)O,inactive,12000 nM (active),inactive,inactive,inactive,inactive,inactive,inactive,inactive,inactive
Nc1ccc(S(=O)(=O)Nc2ccccc2)cc1,inactive,inactive,inactive,inactive,inactive,inactive,inactive,inactive,inactive,inactive
O=c1cc[nH]c(=O)[nH]1,inactive,inactive,inactive,inactive,inactive,inactive,inactive,inactive,inactive,inactive
CC1(C)[C@@H]2CC[C@@]1(C)C(=O)C2,inactive,inactive,inactive,inactive,inactive,inactive,inactive,inactive,inactive,inactive
CC(C)(C)NCC(O)COc1ccc(NC(=O)NC2CCCCC2)cc1 (stereo not given),inactive,inactive,inactive,inactive,inactive,inactive,inactive,inactive,inactive,inactive
CCCCN(CCCC)CCCOC(=O)c1ccc(N)cc1,inactive,inactive,inactive,inactive,inactive,inactive,inactive,inactive,inactive,inactive
O=c1[nH]c(=O)c2[nH]c(=O)[nH]c2[nH]1,inactive,inactive,inactive,inactive,inactive,inactive,inactive,inactive,inactive,inactive
CCn1cc(C(=O)O)c(=O)c2cnc(N3CCNCC3)nc21,inactive,inactive,inactive,inactive,inactive,inactive,inactive,inactive,inactive,inactive
CCOc1ccc2ccccc2c1C(=O)N[C@@H]1C(=O)N2[C@@H]1SC(C)(C)[C@@H]2C(=O)O,inactive,inactive,inactive,inactive,inactive,inactive,inactive,inactive,inactive,inactive
CCCOC(=O)c1ccccc1,inactive,inactive,inactive,inactive,inactive,inactive,inactive,inactive,inactive,inactive
COc1ccc(Cl)cc1C(=O)NCCc1ccc(S(=O)(=O)NC(=O)NC2CCCCC2)cc1,inactive,inactive,inactive,inactive,inactive,inactive,inactive,inactive,inactive,inactive
Cc1cc2c(cc1S(N)(=O)=O)S(=O)(=O)CCC2,inactive,inactive,inactive,inactive,inactive,inactive,inactive,–,inactive,inactive
CC(=O)CCC(=O)O,inactive,inactive,inactive,inactive,inactive,inactive,inactive,inactive,inactive,inactive
Cc1cc(C(C#N)c2ccc(Cl)cc2)c(Cl)cc1NC(=O)c1cc(I)cc(I)c1O (stereo not given),inactive,inactive,inactive,inactive,–,inactive,inactive,inactive,inactive,inactive
NC(CSCC(=O)O)C(=O)O (stereo not given),inactive,inactive,inactive,inactive,inactive,inactive,inactive,inactive,inactive,inactive
CC1=C(/C=C/C(C)=C/C=C/C(C)=C/C(=O)O)C(C)(C)CCC1,inactive,inactive,–,inactive,inactive,inactive,inactive,inactive,inactive,inactive
CCCCCCCCCCCCOS(=O)(=O)O,inactive,inactive,inactive,inactive,inactive,inactive,inactive,inactive,inactive,inactive
NS(=O)(=O)c1cc2c(cc1Cl)NC(CSCc1ccccc1)=NS2(=O)=O,inactive,inactive,inactive,inactive,inactive,inactive,inactive,inactive,inactive,inactive
Nc1nc2c(ncn2CCC(CO)CO)c(=O)[nH]1,inactive,inactive,inactive,inactive,inactive,inactive,inactive,inactive,inactive,inactive

Structure (SMILES),Potency [1],Potency [2],Potency [3],Potency [4],Potency [5],Potency [6],Potency [7],Potency [8],Potency [9],Potency [10]
COc1cc(C)c(Cc2cnc(N)nc2N)cc1OC,inactive,inactive,inactive,inactive,inactive,inactive,inactive,inactive,inactive,inactive
O=c1cc(CO)occ1O,inactive,inactive,inactive,inactive,inactive,inactive,inactive,inactive,inactive,inactive
CCCCCCCCCCCCCCCCCCOCC(O)CO (stereo not given),inactive,inactive,inactive,inactive,inactive,inactive,inactive,–,inactive,inactive
CCCCOc1cc(C(=O)OCCN(CC)CC)ccc1N,inactive,inactive,inactive,inactive,inactive,inactive,inactive,inactive,inactive,inactive
CCCc1c(OCCCCc2nn[nH]n2)ccc(C(C)=O)c1O,inactive,inactive,inactive,inactive,–,inactive,inactive,inactive,inactive,inactive
CCCCC(CC)COC(=O)c1ccccc1O (stereo not given),inactive,inactive,inactive,inactive,inactive,inactive,inactive,inactive,inactive,inactive
COc1ccc(S(=O)(=O)Nc2nnc(CC(C)C)s2)cc1,inactive,inactive,inactive,inactive,inactive,inactive,inactive,inactive,inactive,inactive
Cn1c(=O)c2c(ncn2CC2OCCO2)n(C)c1=O,inactive,inactive,–,inactive,inactive,inactive,inactive,inactive,inactive,inactive
CCN(CC)CCNC(=O)c1cc(Cl)c(N)cc1OC,inactive,inactive,inactive,inactive,inactive,inactive,inactive,inactive,inactive,inactive
Nc1ccc(S(=O)(=O)Nc2ccc(Cl)nn2)cc1,inactive,inactive,inactive,inactive,inactive,inactive,inactive,–,–,inactive
NC(=O)NNc1ccccc1,inactive,inactive,inactive,inactive,inactive,inactive,inactive,inactive,inactive,inactive
Nc1ccc(S(=O)(=O)NC(=O)c2ccccc2)cc1,inactive,inactive,inactive,inactive,inactive,inactive,inactive,inactive,inactive,inactive
NC1CCN(c2cccc(Cl)n2)CC1,inactive,inactive,–,inactive,inactive,inactive,inactive,inactive,inactive,–
CC(O)CN(CCN(CC(C)O)CC(C)O)CC(C)O (stereo not given),inactive,inactive,inactive,inactive,inactive,inactive,inactive,inactive,inactive,inactive
Cc1cc(N)c2ccccc2[n+]1CCCCCCCCCC[n+]1c(C)cc(N)c2ccccc21,447 nM (active),405 nM (active),405 nM (active),228 nM (active),721 nM (active),572 nM (active),642 nM (active),–,79.4 nM (active),161 nM (active)
C[C@]12C[C@H](O)[C@H]3[C@@H](CCC4=CC(=O)CC[C@@]43C)[C@@H]1CC[C@@H]2C(=O)CO,inactive,inactive,inactive,inactive,inactive,inactive,inactive,inactive,–,inactive
Cc1cc(O)cc2c1O[C@](C)(CCC[C@H](C)CCC[C@H](C)CCCC(C)C)CC2,inactive,inactive,inactive,inactive,inactive,inactive,inactive,inactive,inactive,inactive
NCCNCCNCCN,inactive,inactive,inactive,inactive,inactive,inactive,inactive,–,inactive,inactive
COc1ccccc1O,inactive,inactive,inactive,inactive,inactive,inactive,inactive,inactive,inactive,inactive
CNCCCC1c2ccccc2C=Cc2ccccc21,inactive,inactive,inactive,inactive,inactive,–,inactive,–,inactive,–
O=C(O)c1ccccn1,inactive,inactive,inactive,inactive,inactive,inactive,inactive,–,inactive,–
CCOC(=O)[C@H](CCc1ccccc1)N[C@@H](C)C(=O)N1C(=O)N(C)C[C@H]1C(=O)O,inactive,inactive,inactive,inactive,inactive,inactive,inactive,inactive,inactive,inactive
CCC(=O)c1ccc(O)cc1,inactive,inactive,inactive,inactive,inactive,inactive,inactive,inactive,inactive,inactive
COc1ccc2[nH]c(S(=O)Cc3ncc(C)c(OC)c3C)nc2n1 (stereo not given),–,inactive,–,inactive,inactive,inactive,inactive,–,–,3380 nM (active)
CSc1ccc2c(c1)N(CCC1CCCCN1C)c1ccccc1S2 (stereo not given),11200 nM (active),–,–,–,–,–,–,–,–,10700 nM (active)
